Key:
Assay in all cases: DAPPL (digital affinity profiling via proximity ligation, sequencing); 10 mM Tris-HCl pH 7.5, 50 mM NaCl, 1 mM DTT, 4% glycerol, room temperature, 30 min; GST-TFs on glutathione beads, 16-mer random dsDNA library, 0.1% formaldehyde crosslink after washing; high values mean tight binding
Conditions in all cases: protein: recombinant; tags: N-terminal GST; dsDNA, one strand shown
ELK1 = target: T1, ELK1 (Homo sapiens, UniProt P19419 1-428)
T1 sequence: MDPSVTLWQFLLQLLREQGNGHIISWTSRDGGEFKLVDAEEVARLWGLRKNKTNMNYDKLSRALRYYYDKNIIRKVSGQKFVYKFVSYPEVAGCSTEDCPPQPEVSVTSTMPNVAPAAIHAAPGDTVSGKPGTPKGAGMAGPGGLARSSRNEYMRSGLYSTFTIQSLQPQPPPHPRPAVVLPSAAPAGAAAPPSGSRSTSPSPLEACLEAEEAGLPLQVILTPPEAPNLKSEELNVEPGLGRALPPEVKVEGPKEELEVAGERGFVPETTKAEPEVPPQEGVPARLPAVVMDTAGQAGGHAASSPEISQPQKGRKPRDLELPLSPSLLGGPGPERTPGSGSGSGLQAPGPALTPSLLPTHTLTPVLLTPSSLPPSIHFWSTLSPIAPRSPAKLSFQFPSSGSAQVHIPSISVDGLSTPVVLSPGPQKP
Outline: (§1)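 The binding signal reported is, for every hexamer, its read frequency for a factor over its read frequency for the tag-only sample. Reads came from pools of yeast-expressed, GST-fused human transcription factors on glutathione beads, barcoded with DNA and mixed with that sample, which were incubated with 200 nmole of a random double-stranded 16-mer DNA library in Tris/NaCl/DTT/glycerol buffer at room temperature for 30 min. After washing, the pools were crosslinked with 0.1% formaldehyde, proximity-ligated with BsaI/T4 ligase for 1 h at 37 °C, PCR-amplified and sequenced on an Illumina NextSeq500.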

GABPA = target: T2, GABPA (Homo sapiens, UniProt Q06546 1-454)
T2 sequence: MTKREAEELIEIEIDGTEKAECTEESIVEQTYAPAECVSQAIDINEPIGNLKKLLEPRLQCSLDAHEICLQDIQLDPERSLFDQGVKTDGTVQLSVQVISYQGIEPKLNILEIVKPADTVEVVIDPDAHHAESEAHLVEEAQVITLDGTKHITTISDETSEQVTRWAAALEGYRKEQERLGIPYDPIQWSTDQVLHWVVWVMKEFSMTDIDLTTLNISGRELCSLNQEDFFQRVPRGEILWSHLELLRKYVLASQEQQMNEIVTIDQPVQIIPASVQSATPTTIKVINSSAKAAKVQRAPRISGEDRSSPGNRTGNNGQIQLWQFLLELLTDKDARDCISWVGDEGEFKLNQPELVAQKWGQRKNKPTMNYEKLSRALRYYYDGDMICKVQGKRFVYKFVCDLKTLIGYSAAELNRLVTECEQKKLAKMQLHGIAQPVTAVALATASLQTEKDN
Outline: as §1

ELF1 = ELF1 (Homo sapiens, UniProt P32519 1-619)
Outline: as §1

EHF = target: T3, EHF (Homo sapiens, UniProt Q9NZC4 1-300)
T3 sequence: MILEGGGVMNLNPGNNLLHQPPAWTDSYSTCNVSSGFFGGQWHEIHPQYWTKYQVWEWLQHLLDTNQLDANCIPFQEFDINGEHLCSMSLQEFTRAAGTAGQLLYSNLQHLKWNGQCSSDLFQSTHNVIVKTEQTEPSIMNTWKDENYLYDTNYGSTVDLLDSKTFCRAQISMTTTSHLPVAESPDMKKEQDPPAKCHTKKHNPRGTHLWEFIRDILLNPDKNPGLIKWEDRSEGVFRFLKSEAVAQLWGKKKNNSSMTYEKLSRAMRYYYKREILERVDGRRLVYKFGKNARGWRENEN
Outline: as §1

SPIB = SPIB (Homo sapiens, UniProt Q01892 1-262)
Outline: as §1

SPIC = target: T4, SPIC (Homo sapiens, UniProt Q8N5J4 1-248)
T4 sequence: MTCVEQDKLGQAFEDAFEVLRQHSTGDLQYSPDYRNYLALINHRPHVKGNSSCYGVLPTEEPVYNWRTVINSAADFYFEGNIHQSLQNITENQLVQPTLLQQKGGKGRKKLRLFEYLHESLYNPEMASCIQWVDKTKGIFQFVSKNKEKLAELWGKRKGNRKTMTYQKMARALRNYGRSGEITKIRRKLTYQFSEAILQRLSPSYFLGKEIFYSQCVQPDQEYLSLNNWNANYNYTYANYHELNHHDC
Outline: as §1

ELF4 = ELF4 (Homo sapiens, UniProt Q99607 1-663)
Outline: as §1

ELK4 = target: T5, ELK4 (Homo sapiens, UniProt P28324-2 1-405)
T5 sequence: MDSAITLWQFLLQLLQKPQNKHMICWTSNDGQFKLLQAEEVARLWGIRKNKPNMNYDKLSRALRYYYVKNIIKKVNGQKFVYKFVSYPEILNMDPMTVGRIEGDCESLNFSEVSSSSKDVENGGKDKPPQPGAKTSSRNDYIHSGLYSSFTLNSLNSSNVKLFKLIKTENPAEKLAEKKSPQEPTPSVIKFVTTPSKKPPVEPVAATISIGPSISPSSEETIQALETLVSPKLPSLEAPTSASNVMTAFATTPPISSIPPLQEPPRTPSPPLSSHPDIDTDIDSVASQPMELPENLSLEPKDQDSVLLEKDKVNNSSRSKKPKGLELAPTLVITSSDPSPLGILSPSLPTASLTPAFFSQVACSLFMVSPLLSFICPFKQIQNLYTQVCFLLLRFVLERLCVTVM
Outline: as §1

ERF = target: T6, ERF (Homo sapiens, UniProt P50548 1-548)
T6 sequence: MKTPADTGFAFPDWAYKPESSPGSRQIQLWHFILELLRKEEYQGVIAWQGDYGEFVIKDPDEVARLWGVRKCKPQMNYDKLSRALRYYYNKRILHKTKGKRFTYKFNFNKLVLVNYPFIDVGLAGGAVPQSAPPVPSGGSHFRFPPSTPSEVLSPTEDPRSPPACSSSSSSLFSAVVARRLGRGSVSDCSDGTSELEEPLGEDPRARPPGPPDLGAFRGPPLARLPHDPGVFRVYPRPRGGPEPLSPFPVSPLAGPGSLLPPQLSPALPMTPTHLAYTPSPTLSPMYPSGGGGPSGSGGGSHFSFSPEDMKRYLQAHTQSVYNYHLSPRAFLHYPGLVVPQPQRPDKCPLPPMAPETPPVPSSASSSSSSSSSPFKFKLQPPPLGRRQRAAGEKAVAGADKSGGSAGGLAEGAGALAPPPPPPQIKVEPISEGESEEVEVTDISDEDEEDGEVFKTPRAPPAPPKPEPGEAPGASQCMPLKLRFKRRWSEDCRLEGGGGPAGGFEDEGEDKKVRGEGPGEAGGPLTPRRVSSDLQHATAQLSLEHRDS
Outline: as §1

ETV3L = target: T7, ETV3L (Homo sapiens, UniProt Q6ZN32 1-361)
T7 sequence: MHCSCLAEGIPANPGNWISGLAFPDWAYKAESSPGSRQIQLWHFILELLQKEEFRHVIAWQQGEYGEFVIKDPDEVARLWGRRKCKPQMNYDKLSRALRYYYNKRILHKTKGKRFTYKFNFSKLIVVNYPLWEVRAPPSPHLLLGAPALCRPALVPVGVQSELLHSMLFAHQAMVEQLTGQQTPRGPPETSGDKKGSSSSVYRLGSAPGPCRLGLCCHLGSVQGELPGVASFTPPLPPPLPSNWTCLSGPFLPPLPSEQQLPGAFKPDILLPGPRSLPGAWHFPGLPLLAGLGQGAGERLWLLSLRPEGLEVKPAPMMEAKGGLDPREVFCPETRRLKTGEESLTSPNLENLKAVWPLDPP
Outline: as §1

ETS2 = target: T8, ETS2 (Homo sapiens, UniProt P15036 1-469)
T8 sequence: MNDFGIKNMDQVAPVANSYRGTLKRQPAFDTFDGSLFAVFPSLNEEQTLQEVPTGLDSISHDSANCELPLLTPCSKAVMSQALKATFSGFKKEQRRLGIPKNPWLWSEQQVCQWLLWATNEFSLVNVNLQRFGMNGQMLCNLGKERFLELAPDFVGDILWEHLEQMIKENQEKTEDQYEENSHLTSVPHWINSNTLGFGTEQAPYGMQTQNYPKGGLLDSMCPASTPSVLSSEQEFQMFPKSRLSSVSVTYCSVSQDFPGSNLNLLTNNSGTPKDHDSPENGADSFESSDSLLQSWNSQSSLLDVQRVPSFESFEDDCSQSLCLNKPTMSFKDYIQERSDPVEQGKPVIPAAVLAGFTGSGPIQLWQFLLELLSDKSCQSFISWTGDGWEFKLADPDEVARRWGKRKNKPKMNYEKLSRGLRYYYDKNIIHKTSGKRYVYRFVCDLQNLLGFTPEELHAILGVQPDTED
Outline: as §1

ETV6 = ETV6 (Homo sapiens, UniProt P41212 1-452)
Outline: as §1

ELF3 = target: T9, ELF3 (Homo sapiens, UniProt P78545 1-371)
T9 sequence: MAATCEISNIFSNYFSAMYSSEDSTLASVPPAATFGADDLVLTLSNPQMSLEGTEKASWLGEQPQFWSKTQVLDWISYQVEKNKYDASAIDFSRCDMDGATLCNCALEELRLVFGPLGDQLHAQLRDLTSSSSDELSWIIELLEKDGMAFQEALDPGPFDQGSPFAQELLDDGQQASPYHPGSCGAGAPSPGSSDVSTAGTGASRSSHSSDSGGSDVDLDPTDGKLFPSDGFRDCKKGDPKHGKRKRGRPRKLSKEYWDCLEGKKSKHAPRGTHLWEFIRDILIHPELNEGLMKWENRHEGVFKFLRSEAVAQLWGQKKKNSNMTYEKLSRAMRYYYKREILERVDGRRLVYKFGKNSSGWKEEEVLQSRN
Outline: as §1

SPDEF = target: T10, SPDEF (Homo sapiens, UniProt O95238 1-335)
T10 sequence: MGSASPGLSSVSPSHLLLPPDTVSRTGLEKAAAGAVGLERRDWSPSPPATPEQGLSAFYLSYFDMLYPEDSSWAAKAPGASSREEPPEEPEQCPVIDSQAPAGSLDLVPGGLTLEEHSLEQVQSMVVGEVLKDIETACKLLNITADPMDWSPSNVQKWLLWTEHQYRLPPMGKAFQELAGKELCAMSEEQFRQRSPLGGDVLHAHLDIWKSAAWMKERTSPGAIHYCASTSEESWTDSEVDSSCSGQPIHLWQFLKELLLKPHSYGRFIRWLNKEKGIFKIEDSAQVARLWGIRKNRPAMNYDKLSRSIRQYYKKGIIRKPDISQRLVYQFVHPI
Outline: as §1

ETV7 = target: T11, ETV7 (Homo sapiens, UniProt Q9Y603 1-341)
T11 sequence: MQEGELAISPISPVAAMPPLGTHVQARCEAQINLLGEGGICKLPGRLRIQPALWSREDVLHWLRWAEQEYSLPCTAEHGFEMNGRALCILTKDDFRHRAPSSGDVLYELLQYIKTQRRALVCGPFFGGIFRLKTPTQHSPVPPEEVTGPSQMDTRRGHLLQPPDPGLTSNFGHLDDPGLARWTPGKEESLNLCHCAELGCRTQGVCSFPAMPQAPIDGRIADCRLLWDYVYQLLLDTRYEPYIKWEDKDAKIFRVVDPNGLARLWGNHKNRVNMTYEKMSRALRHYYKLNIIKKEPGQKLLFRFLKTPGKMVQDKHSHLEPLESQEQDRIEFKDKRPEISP
Outline: as §1

Sequence of SPIB (Q01892 whole entry): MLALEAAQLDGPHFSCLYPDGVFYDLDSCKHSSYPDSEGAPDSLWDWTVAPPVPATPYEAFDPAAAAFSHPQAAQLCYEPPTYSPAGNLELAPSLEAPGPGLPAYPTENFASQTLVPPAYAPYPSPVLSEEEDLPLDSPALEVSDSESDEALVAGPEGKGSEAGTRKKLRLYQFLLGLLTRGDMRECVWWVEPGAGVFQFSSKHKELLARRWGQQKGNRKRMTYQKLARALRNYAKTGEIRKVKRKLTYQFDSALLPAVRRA
Sequence of ELF1 (P32519 whole entry): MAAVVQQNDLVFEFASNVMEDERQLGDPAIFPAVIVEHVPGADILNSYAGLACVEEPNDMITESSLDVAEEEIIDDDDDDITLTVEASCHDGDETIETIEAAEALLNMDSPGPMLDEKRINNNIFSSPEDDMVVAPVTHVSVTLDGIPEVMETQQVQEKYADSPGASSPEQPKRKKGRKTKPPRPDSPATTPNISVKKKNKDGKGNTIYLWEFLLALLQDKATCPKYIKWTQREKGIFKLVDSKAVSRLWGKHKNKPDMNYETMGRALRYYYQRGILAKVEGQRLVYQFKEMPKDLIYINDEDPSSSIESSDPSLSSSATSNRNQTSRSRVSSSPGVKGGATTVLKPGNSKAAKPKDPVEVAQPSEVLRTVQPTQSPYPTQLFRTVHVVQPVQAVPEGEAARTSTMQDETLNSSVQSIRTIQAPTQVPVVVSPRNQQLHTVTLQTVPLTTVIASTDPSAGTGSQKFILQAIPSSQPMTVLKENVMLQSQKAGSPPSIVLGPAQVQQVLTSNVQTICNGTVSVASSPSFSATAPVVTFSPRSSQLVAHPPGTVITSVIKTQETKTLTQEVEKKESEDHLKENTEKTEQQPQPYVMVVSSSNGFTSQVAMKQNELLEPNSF
Sequence of ETV6 (P41212 whole entry): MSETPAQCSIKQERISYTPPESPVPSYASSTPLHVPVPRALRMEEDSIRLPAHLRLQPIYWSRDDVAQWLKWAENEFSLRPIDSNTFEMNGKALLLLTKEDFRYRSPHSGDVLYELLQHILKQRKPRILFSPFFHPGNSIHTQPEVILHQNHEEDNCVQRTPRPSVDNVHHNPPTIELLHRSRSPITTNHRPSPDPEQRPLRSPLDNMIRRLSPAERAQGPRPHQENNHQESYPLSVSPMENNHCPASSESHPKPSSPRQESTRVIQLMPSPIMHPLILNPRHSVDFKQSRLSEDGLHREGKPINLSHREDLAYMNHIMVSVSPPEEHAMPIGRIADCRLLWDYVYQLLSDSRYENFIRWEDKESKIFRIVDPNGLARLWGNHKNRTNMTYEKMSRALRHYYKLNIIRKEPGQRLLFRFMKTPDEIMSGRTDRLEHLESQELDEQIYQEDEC
Sequence of ELF4 (Q99607 whole entry): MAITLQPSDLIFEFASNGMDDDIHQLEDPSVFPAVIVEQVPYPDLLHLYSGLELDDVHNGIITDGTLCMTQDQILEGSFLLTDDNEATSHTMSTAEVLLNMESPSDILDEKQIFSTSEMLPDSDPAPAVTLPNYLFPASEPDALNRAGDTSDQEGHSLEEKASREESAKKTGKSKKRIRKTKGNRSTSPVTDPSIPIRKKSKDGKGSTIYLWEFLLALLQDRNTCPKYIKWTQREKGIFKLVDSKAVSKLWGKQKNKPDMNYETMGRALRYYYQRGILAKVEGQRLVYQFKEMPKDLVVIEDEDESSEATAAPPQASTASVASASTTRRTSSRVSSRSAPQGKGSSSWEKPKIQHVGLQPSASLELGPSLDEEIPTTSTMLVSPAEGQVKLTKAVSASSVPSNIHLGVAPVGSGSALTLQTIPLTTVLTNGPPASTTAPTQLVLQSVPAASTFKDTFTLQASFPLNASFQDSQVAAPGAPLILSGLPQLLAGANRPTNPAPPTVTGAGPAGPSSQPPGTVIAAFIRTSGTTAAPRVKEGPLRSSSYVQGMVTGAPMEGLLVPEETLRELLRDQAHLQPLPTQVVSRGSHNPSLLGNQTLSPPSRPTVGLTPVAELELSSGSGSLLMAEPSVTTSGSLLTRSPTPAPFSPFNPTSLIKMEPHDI

**Q.** With GCTGCA as the sequence, how does the binding signal (ELK1) read?
**A.** The binding signal was 1.07 fold enrichment (6-mer frequency, TF over GST control).

**Q.** What about the binding signal (GABPA) of the same sequence?
**A.** The binding signal was 1.05 fold enrichment (6-mer frequency, TF over GST control).

**Q.** And the binding signal (ELF1)?
**A.** The binding signal was 1.05 fold enrichment (6-mer frequency, TF over GST control).

**Q.** What about the binding signal (EHF) of the same sequence?
**A.** Its binding signal is 1.08 fold enrichment (6-mer frequency, TF over GST control).

**Q.** What about the binding signal (SPIB) of the same sequence?
**A.** Its binding signal is 1.07 fold enrichment (6-mer frequency, TF over GST control).

**Q.** What about the binding signal (SPIC) of the same sequence?
**A.** Its binding signal is 1.09 fold enrichment (6-mer frequency, TF over GST control).

**Q.** What about the binding signal (ELF4) of the same sequence?
**A.** Its binding signal is 1.05 fold enrichment (6-mer frequency, TF over GST control).

**Q.** And the binding signal (ELK4)?
**A.** The binding signal was 1.08 fold enrichment (6-mer frequency, TF over GST control).

**Q.** And the binding signal (ERF)?
**A.** Its binding signal is 1.2 fold enrichment (6-mer frequency, TF over GST control).

**Q.** What about the binding signal (ETV3L) of the same sequence?
**A.** Its binding signal is 1.11 fold enrichment (6-mer frequency, TF over GST control).

**Q.** And the binding signal (ETS2)?
**A.** The binding signal was 1.07 fold enrichment (6-mer frequency, TF over GST control).

**Q.** And the binding signal (ETV6)?
**A.** The binding signal was 1 fold enrichment (6-mer frequency, TF over GST control).

**Q.** With TTGGAT as the sequence, how does the binding signal (ELF1) read?
**A.** Its binding signal is 1.01 fold enrichment (6-mer frequency, TF over GST control).

**Q.** And the binding signal (SPIB)?
**A.** The binding signal was 1.07 fold enrichment (6-mer frequency, TF over GST control).

**Q.** And the binding signal (ELK4)?
**A.** The binding signal was 1.04 fold enrichment (6-mer frequency, TF over GST control).

**Q.** And the binding signal (ELF3)?
**A.** The binding signal was 1.04 fold enrichment (6-mer frequency, TF over GST control).

**Q.** And the binding signal (SPDEF)?
**A.** The binding signal was 1.13 fold enrichment (6-mer frequency, TF over GST control).

**Q.** And the binding signal (ETV7)?
**A.** Its binding signal is 1.01 fold enrichment (6-mer frequency, TF over GST control).

From paper PMC7862700, “An all-to-all approach to the identification of sequence-specific readers for epigenetic DNA modifications on cytosine”
